# RmlC RmlD mix = RmlC and RmlD coupled enzyme inhibitors, primary screen, biochemical, 384-well, compound mixtures, retest; RmlC/RmlD coupled enzyme inhibition, 384-well mixture HTS; inhibition, % at 5.5 µM; 110,000 tested, 0.39% active; in the data active = inhibition above about 30%, passing the limit was not always enough
# HIV RNase H inh = HIV-1 RT RNase H inhibitors, primary screen, biochemical, fluorescence | RT-RNase H RNA/DNA duplex cleavage | 65,000 tested, 1.9% active | inhibition, % at 10 µM | Gag-Pol polyprotein (Human immunodeficiency virus type 1 group M subtype B (isolate … | AID 565, 2006; in the data active = inhibition above about 50%
# Numbers without * were called inactive; ? = inconclusive; / = no result given; ! = not confirmed by another sample. Shown is part of a subset that was picked to be rich in hits.
SMILES,RmlC RmlD mix,HIV RNase H inh
CC(C)OC(=O)c1c(N)n(Cc2ccco2)c2nc3ccccc3nc12,33.9,8.7
O=C(NCN1C(=O)C2C3C=CC(C3)C2C1=O)Nc1nccs1 (configuration not stated),-6.4,54.6*
Cn1c(C(=O)NCc2ccccn2)cc2c(=O)n(C)c3ccccc3c21,2.3,-11.0
Cc1cc(C)n2nc3nc(N4CCCC4)nc(-c4ccccc4)c3c2n1,11.6,-32.8
Cn1c(CN2CCOCC2)nnc1SCC(=O)NC1CCCCC1,16.6,-9.7
CCCCCCc1cc2cc(-c3nnc(-c4cc(OC)c(OC)c(OC)c4)o3)c(=O)oc2cc1O,68.8*,/
OCC[C@H]1C[C@@H](O)[C@H](O)[C@]2(CCCCO2)O1,-6.6,/
CCOC(=O)c1sc2nc(-c3ccco3)c3c(c2c1N)CC(C)(C)OC3,12.2,90.0*
CCN1CCN(C(=O)c2cc3c(=O)n4ccccc4nc3n2Cc2ccccc2)CC1,/,1.4
Cc1cnc(NC(=O)CCCc2nc3ccccc3s2)s1,7.3,/
Cc1cccn2c(=O)c3cc(C(=O)NCC4CCCO4)c(=N)n(Cc4cccnc4)c3nc12 (configuration not stated),36.6*,-1.7
Cc1nnc2sc(-c3ccc(NC(=O)c4ccc(-c5ccc(Cl)cc5Cl)o4)cc3)nn12,19.9,50.0*
CCN(c1ccccc1)S(=O)(=O)c1cc(OC)ccc1OC,9.9,/
CCOCCn1c(SCC(=O)OCc2ccccc2)nc2c1c(=O)[nH]c(=O)n2C,-5.4,86.3*
Cn1c(C(=O)N2CCN(C(=O)c3ccco3)CC2)cc2c(=O)n3ccccc3nc21,96.4*,-0.6
COc1cc(C(=S)N2CCCC2)cc(Cl)c1O,-18.4,70.9*
CC(C)c1nc2sc3c(NCc4ccco4)ncnc3c2c2c1COC(C)(C)C2,-18.5,28.3
N#CC1=C(N)Oc2cc3c(cc2C1c1ccc(Cl)cc1)OCO3 (configuration not stated),-13.9,55.0*
Cc1ccc(N=Nc2c(N)n(-c3ccccc3)[nH]c2=O)cc1,-10.1,/
CCOC(=O)C1=C(C)Nc2ncnn2C1c1cccs1 (configuration not stated),53.4,/
Cc1ccnc(NC(=O)CN(C)S(=O)(=O)c2cccc3nsnc23)c1,-8.5,-34.1
CCOC(=O)c1cccc(NC(=O)Nc2cc(OC)ccc2OC)c1,-8.2,2.7
CCOc1ccc(-c2[nH]nc3c2C(c2cccnc2)C(C#N)=C(N)O3)cc1 (configuration not stated),5.7,-14.6
O=C(NCCN1CCOCC1)c1cc2c(=O)n3ccccc3nc2n1Cc1ccccc1,86.4*,-4.0
CCN(C(=O)c1coc(=O)c(Br)c1)c1ccc2c(c1)OCO2,123.8*,2.4
SMILES,RmlC RmlD mix,HIV RNase H inh
O=C(O)c1ccc2c(c1)-c1nc3ccccc3n1C2=O,121.8*,/
COC(=O)c1ccc(OC)c(CSc2nnc(COc3cccc(C)c3)o2)c1,3.4,5.3
CC1(C)Cc2c(cnn2-c2ccccc2)C(=O)/C1=N\NC(=O)c1ccccc1N,-0.1,/
COc1ccc(OC)c(N2Cc3cc(C)c(C)cc3C2)c1,-4.0,62.0*
Cc1cc(=O)[nH]c2c(C)c(N)ccc12,58.7*,-2.2
CC(=O)NC(=O)Nc1sc(=S)n(C)c1C,-13.3,17.2
CCC(C)C(NC(=O)c1ccccc1NC(=O)c1ccc(OC)cc1)C(=O)NCc1ccco1 (configuration not stated),-8.9,54.6*
Cc1nn(Cc2ccccc2Cl)c2sc(C(=O)OC3CCCC3=O)cc12 (configuration not stated),-10.1,-30.9
COc1ccc(-c2cc3c(=O)n(CC(=O)NC4CCN(Cc5ccccc5)CC4)ncn3n2)cc1,/,63.7*
COC(=O)c1sc(=S)sc1C(=O)OC,-1.3,52.4*
COc1ccc(Cl)cc1-n1c(N)c(C(N)=O)sc1=S,-10.5,74.8*
O=C(Nc1nnc(C2CC2)s1)C1Cc2ccccc2CN1S(=O)(=O)c1cccs1 (configuration not stated),-13.5,58.9*
CNC(=O)CSCc1cnn(-c2ccccc2)c1-n1cccc1,14.3,/
CCNC(=O)c1cc2c(=O)n3cccc(C)c3nc2n(Cc2ccc(C)cc2)c1=N,83.9*,-2.5
Cc1ccc(-n2c(O)c(C=Nc3ccccc3N)c(=O)[nH]c2=O)cc1C,-4.1,2.7
CCN1CCN(Cc2c(O)c(Cl)cc3c(C)cc(=O)oc23)CC1,?,1.0
CCOC(=O)N1CCC(NC(=O)c2cnn3c(C(F)(F)F)cc(-c4cccc(OC)c4)nc23)CC1,121.4*,16.4
CCc1ccc2[nH]c(=O)c(C(c3nnnn3CC3CCCO3)N3CCCc4ccccc43)cc2c1 (configuration not stated),6.0,8.4
Cc1cc(NS(=O)(=O)c2ccc(NC(=O)c3cc4ccccc4o3)cc2)no1,-6.3,/
Cc1ccc(C(=O)CSc2nnc(-c3ccccc3)o2)cc1,-3.4,/
Cc1nc(SCC(=O)CC(=O)OC(C)C)c(C#N)c(C)c1C,3.5,-34.6
COCCCn1c(N)c(C(=O)OCCOC)c2nc3ccccc3nc21,14.8,-8.1
CCn1c(O)c(C=Nc2ccccc2)oc1=S,-16.4,54.3*
O=C(c1ccc2snnc2c1)N1CCSCC1,13.3,12.0
O=C(Nc1ccccc1)N1CCCC2CCCCC21 (configuration not stated),10.4,-10.2
SMILES,RmlC RmlD mix,HIV RNase H inh
COc1ccc(OCc2nn3c(Cn4cnc5ccccc54)nnc3s2)cc1,12.1,-24.5
Cc1ccc2cc3cc(C(=O)NCc4ccco4)oc3nc2c1,34.2,51.1*
Cc1cc(C)n2c(SCC(=O)N3CCN(S(=O)(=O)c4ccc(Cl)cc4)CC3)nnc2n1,-19.5,69.6*
COc1cc(-c2cc(C(=O)O)c3cc4c(cc3n2)OCCO4)cc(OC)c1OC,6.3,/
CCN1CCN(Cc2ccc(NC(=O)c3ccc(C)c(NC(=O)c4ccnnc4)c3)cc2C(F)(F)F)CC1,7.9,/
CS(=O)(=O)N(CCc1ccccc1)CC(=O)Nc1ccc(OCc2ccccc2)cc1,-8.2,/
Cc1ccc(-n2c(O)c(C=Nc3ccc4c(c3)OCO4)c3ccccc3c2=O)cc1C,37.0,/
COc1ccc(-c2nnc(SCC(=O)c3cc(C)n(Cc4cccs4)c3C)o2)cc1,-5.8,57.6*
COc1ccc(N=c2ssnc2Cl)cc1,-3.1,/
COc1ccc(NC(=O)c2nc[nH]c2C(=O)Nc2ccccc2C)cc1,-0.9,-75.7
Cc1ccccc1Cn1ccc(NC(=O)c2cc3nc(-c4ccco4)cc(C(F)(F)F)n3n2)n1,/,18.8
COc1ccc(CNC(=O)CSc2nc3nc(C)cc(C)n3n2)cc1,/,0.5
CNC(=O)c1cc2cc(OC)ccc2oc1=N,42.0*,-10.0
CCn1c(=O)n(CC(=O)Nc2cccc(OC)c2)c(=O)c2ccccc21,-0.4,-5.7
Cc1nc(CN2CCCC2=NC#N)n(-c2ccccc2)n1,3.1,-32.9
CCc1ccc(NC(=O)CSc2nnc(COc3ccc4c(c3)CCCC4)o2)cc1,-13.7,/
CCOC(=O)CSc1nc2ccccc2c(=O)n1-c1ccc(C(=O)NCCOC)cc1,-8.6,/
CCCCSc1nnc2n(CCc3ccccc3)c(=O)c3c4c(sc3n12)COC(C)(C)C4,6.1,8.2
c1cc(C(c2nnnn2C2CCCC2)N2CCOCC2)ccn1 (configuration not stated),-11.9,-5.5
COC(=O)C1=CN(CC2CCCO2)C=C(C(=O)OC)C1c1ccsc1 (configuration not stated),57.8*,-22.2
O=S(=O)(c1ccccc1Cl)N1CCCC1c1nc(-c2ccc(Cl)cc2)no1 (configuration not stated),-15.3,/
Cn1c2ccccc2c2cc(C(=O)N3CCN(CCO)CC3)sc21,2.4,/
Cn1c(Sc2ccc(Cl)cc2)c(C=O)c2ccccc21,9.9,/

# Compound activity (PubChem BioAssay)
